Hits are enriched below; roughly 7.5% of the tested compounds scored in any of these assays.
FLuc modulator – counter-screen for miR-21 project: firefly luciferase inhibitors or activators. P08659. purified FLuc, Km substrates, luminescence inhibition. Potency, µM (highest dose often 57.5 µM), for the others: at the top dose activity change, negative = inhibition, actives largely listed as inhibitors. 6.9% of 360,000 active. AID 588342;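 further: plate controls were vehicle for no effect and reference inhibitor for full effect; nearly all actives have a fitted effect of over 55% in size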
Target sequence (P08659 whole entry, looked up): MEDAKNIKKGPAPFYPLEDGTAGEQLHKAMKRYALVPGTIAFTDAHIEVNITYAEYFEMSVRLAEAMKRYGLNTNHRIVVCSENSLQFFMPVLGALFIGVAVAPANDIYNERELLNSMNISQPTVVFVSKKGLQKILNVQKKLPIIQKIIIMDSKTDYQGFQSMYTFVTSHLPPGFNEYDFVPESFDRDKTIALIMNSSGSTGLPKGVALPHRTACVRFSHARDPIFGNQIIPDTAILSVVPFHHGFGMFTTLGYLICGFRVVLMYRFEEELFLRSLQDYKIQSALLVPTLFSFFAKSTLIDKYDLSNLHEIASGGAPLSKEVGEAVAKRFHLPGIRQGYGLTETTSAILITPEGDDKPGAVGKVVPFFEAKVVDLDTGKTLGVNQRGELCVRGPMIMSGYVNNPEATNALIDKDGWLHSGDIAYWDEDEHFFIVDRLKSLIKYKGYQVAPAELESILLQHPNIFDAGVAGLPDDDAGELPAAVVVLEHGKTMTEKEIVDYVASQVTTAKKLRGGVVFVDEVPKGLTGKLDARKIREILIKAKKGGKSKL
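Biochemical qHTS of compounds, final roughly 60 µM downward over six points, against 10 nM purified firefly luciferase using Km concentrations of substrates (10 uM D-luciferin, 10 uM ATP) in Tris acetate pH 7.5 buffer; luminescence output.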
ELG1 genotoxic – induces genotoxicity in HEK293T cells with luciferase-tagged ELG1 | Potency, µM (titrated, usually from 46 µM), without a hit: at the highest dose activity change, positive = activation, hits mostly activators | 1.3% of 330,000 active | HEK293T ELG1-luciferase reporter, luminescence, 16 h | AID 504466; further: % of control where 0% means no effect; nearly all actives have a fitted effect of over 60% in size
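Cells (2,000/well) expressing the ELG1-luciferase fusion are dosed by pin tool and kept 16 hr at 37 °C, 5% CO2. Signal comes from ONE-Glo luciferase reagent after 30 min at room temperature.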
NPC1 promoter act – activates the NPC1 promoter; Potency, µM (highest dose often 9.22 µM), for inactives: top-dose activation, most hits filed as activators; 2.4% of 320,000 active; AID 485313; Huh7 NPC1 promoter luciferase reporter, 24 h; further: % of control where 0% means no effect; nearly all actives have a fitted effect of over 60% in size
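Luciferase expression driven by the NPC1 promoter was measured in stably transfected Huh7 cells after a 24 h compound incubation, using a luciferase reagent and a luminescence read.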
Rab9 promoter act – activators of Rab9 promoter. Potency, µM (titrated, usually from 9.22 µM), for inactives: at the top dose activation, negative = inhibition, hits mostly activators. AID 485297. Huh7 Rab9 promoter-luciferase reporter, luminescence, 24 h. 2.8% of 320,000 active; further: % of control where 0% means no effect; nearly all actives have a fitted effect of over 60% in size
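Cell-based reporter: Huh7 stable for Rab9 promoter-driven luciferase, plated in reduced-serum medium with 10% FBS at 1500 cells/well, compound-treated 24 h at 37 °C, luminescence read after 10 min reagent.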
SMN2 splice up – increases expression of the SMN2 splice variant; 2.8% of 210,000 active; Potency, µM (doses to about 46.1 µM), without a hit: at the highest dose activity change, positive = activation, hits mostly activators; HEK293 SMN2-luciferase splicing reporter, luminescence, 30-36 h; AID 1458; further: % of control where 0% means no effect; nearly all actives have a fitted effect of over 55% in size
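HEK293 cells carry an SMN2 […]–luciferase reporter in which exon 7 inclusion puts luciferase in frame. Cells were plated 10-12 h before compound addition, then incubated 30-36 h at 37C. ONE-Glo luminescence was read; sodium butyrate at 4.5 mM final served as control.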
Starred values were filed as active, the others as inactive; ? = inconclusive; · = not tested or not shown; [ ] = dose if it differs, or a comment. The call rests on the fitted dose curve; in most records, active means well fitted curve in the direction sought with a large enough effect; inconclusive means small, poorly fitted or top-dose-only effect, or another doubt; inactive means no such curve, though single readings can be large; an effect the other way counts as inactive or inconclusive. Potency means the concentration at half of the fitted maximal effect.

SMILES | FLuc modulator | ELG1 genotoxic | NPC1 promoter act | Rab9 promoter act | SMN2 splice up
Cc1cccc(C)c1NC(=O)CNC(=O)C(NC(=O)c1ccc(C(C)(C)C)cc1)C(C)C (configuration not stated) | -1% | 0% | 1% | 1% | ·
CCN=C1NN=C(c2c[nH]c3ccccc23)CS1 | 6µM* | ? | 3.5µM* | 1.1µM* | ·
CC1CCc2c(sc(NC(=O)c3ccccc3C(=O)O)c2C#N)C1 (configuration not stated) | 21µM* | ? | ? | ? | ·
O/N=C\c1cnc(N2CCN(c3ccccc3)CC2)s1 | 17µM* | ? | 16% | ? | ·
O=S(=O)(NCC1CCCO1)c1ccc(-c2ccc(Cl)cc2)cc1 (configuration not stated) | -9% | 4% | -9% | -14% | -62%
Cc1c(C(=O)Nc2nccs2)oc2ccc(Br)cc12 | · | 9.2µM* | · | · | ·
C/C(=N/NS(=O)(=O)c1cc(C)ccc1C)c1ccncc1 | 8% | 2% | 1% | 2% | ·
O=C(O)c1ccc(-n2cccc2/C=N\NC(=O)c2cc3cc(Br)ccc3o2)cc1 | 15µM* | -2% | -4% | -2% | ·
COC(=O)c1sccc1NC(=O)Nc1ccc(F)cc1 | 8.5µM* | 11% | 1% | 0% | ·
COc1ccc(/C=C/C(=O)Nc2ccc3nc(N4CCC(C)CC4)cc(C)c3c2)cc1 | -7% | · | · | · | 5%
O=c1/c(=C/c2ccco2)sc2nc(-c3ccccc3Br)nn12 | 6.7µM* | 4% | 9% | 5% | -4%
O=C(C[N+]1(c2ccccc2)CCOCC1)c1ccccc1 | · | · | · | · | 2%[9.22 µM]
COc1ccc(-n2nc3ccc(NC(=O)c4ccc(C#N)cc4F)cc3n2)cc1Cl | -2% | · | · | · | 8%
CCOC(=O)c1c(C)[nH]c(C(=O)COC(=O)c2oc3ccccc3c2C)c1C | 2% | 3% | 4% | -2% | -10%
CC(C)Oc1ccc(OCCn2c(=S)[nH]c3c(N)ncnc32)cc1 | 27µM* | ? | -3% | -1% | -27%
COc1c(O)ccc(/C=N/NC(=O)c2ccc3c(c2)OCCO3)c1[N+](=O)[O-] | 2.7µM* | ? | ? | ? | ·
COc1ccc2nc(/N=C/c3cccc(OC)c3O)sc2c1 | 0.95µM* | ? | 26% | ? | ·
C/C(=N\NC(=O)CCCOc1ccc(Cl)cc1C)c1ccc(C)o1 | -13% | -2% | -2% | -6% | -23%
C/C=C\C=C\C(=O)N1CC2(CC(c3cccc(NC(=O)CC(c4ccccc4)c4ccccc4)c3)=NO2)C[C@H]1C(N)=O (some centres not stated) | -20% | -7% | -5% | -8% | ·
Cc1ccc(-n2cc(CN3CCC(O)(c4ccccn4)CC3)c(-c3ccc(F)cc3)n2)cc1 | 17µM* | -6% | -4% | -21% | ·
Cc1ccnc(N=Cc2nc(-c3ccccc3Br)oc2O)c1 | 5.4µM* | 12% | 22% | ? | 58%
CC(C)OC(=O)CSc1nnc2c3ccccc3n(C)c2n1 | 4% | ? | -4% | -2% | -8%
COc1ccc(C)cc1S(=O)(=O)Nc1ccc(-n2c(C)nc3ccccc3c2=O)cc1 | -3% | -4% | -1% | -4% | ·
Cc1cccc(N2CCN(C(=O)CCCOc3ccccc3)CC2)c1C | 7.6µM* | 2.6µM* | 3.2µM* | 2.5µM* | 16µM*
O=C1N/C(=N/Nc2ccccc2)S/C1=C\c1ccccc1 | 13µM* | 10% | 10% | 10% | ?
SMILES | FLuc modulator | ELG1 genotoxic | NPC1 promoter act | Rab9 promoter act | SMN2 splice up
Cc1cc(C)c(-n2c(SCc3nc4ccccc4s3)n[nH]c2=O)c(C)c1 | 3% | -4% | -8% | -1% | ·
Cc1cc(C)n2nc(SCc3nnc(SCc4ccccc4C)s3)nc2n1 | ? | -6% | 0% | -2% | -23%
COc1cc(/C=N/NC(=O)Nc2cccc3nsnc23)cc(OC)c1OC | -17% | 0% | 1% | 7% | 0%
O=C(NC(=S)Nc1nc2ccc(F)cc2s1)c1ccco1 | 1.3µM* | ? | 6% | 2.5µM* | 10µM*
Cc1sc(-n2c(C)cc(/C=N/n3cnnc3)c2C)c(C#N)c1C | ? | 2% | -6% | -5% | ·
C=CCNC(=O)c1ccc(Cl)cc1Cl | -2% | 0% | 0% | -2% | 17%
CCc1ccc(Nc2ncc3c(n2)CC(C)(C)CC3=O)cc1 | 15µM* | ? | 3.2µM* | 2.5µM* | ·
COC(=O)c1cccc(S(=O)(=O)N2CCC(C)CC2)c1 | 2% | 0% | -3% | 2% | 22%
Cc1ccc(-c2cc(N)n(-c3ccc(F)cc3)n2)cc1 | 9.5µM* | 23µM* | ? | 3.5µM* | 13µM*
CC(C)(C)C(=O)Nc1ccc(NC(=O)c2ccco2)nc1 | 0.17µM* | ? | -34% | -39% | ·
O=C(CSc1ccccc1C(=O)NCc1ccccc1)NC1CCCCCCC1 | 24µM* | -5% | -3% | -4% | -37%
Cc1ncoc1C(=O)N1CCc2c([nH]c3ccccc23)C1C(C)(C)C (configuration not stated) | 0% | -2% | 1% | -19% | ·
COc1ccc(C2CC(=O)N(C)c3ccccc3S2)cc1OC (configuration not stated) | ? | 18µM* | 25% | 4µM* | 21%
Cc1cc(C(=O)N(C)C)sc1-c1ccccc1 | 21µM* | ? | ? | 28% | 10µM*
CN(C)c1oc(-c2ccc(OCc3ccccc3)cc2)nc1C#N | ? | 16µM* | 17% | 6% | ?
CC(C)c1ccc(S(=O)(=O)/N=C2\C=C(NS(=O)(=O)c3ccccc3)C(=O)c3ccccc32)cc1 | 19µM* | -10% | 8% | 12% | ·
Cc1ccc(O)c(-c2cc(-c3ccc(F)cc3)no2)c1 | 0.95µM* | 2.1µM* | -33% | -33% | ·
CCN1C/C(=C/c2ccc(OC)c(O)c2)C(=O)/C(=C/c2ccc(OC)c(O)c2)C1 | 4% | -21% | -45% | -44% | -105%
C/C(=N\NC(=O)c1ccccc1OCc1ccc(F)cc1)c1ccccn1 | 21µM* | 5% | -4% | -19% | ·
COc1ccc(C(=O)Nc2ccc(CN3CCOCC3)cc2)cc1Br | 15µM* | 2% | 3% | -1% | ·
COc1ccc(C(=O)N/C(=C/c2ccco2)C(=O)NCc2ccco2)cc1 | -2% | 2% | 0% | 5% | ·
O=C(Nc1ccc2c(c1)OCCO2)c1ccc(Cl)c(S(=O)(=O)N2CCOCC2)c1 | ? | -3% | 5% | 8% | -38%
Cc1csc(NC(=O)Cc2c[nH]c3ccccc23)n1 | ? | ? | 3% | 28% | -3%
C=CCNC(=O)c1cccn1-c1ccsc1C(=O)OC | 5% | 0% | -6% | 0% | ?
COCc1cc(=O)[nH]c(Nc2nc(C)c3ccccc3n2)n1 | -12% | 0% | 2% | -6% | -27%
Cc1ccc(S(=O)(=O)N2CCCC(C(=O)NCCc3ccc4c(c3)OCO4)C2)cc1 (configuration not stated) | 1% | -3% | 22% | 3% | -11%
O=C(c1ccc2oc(CCCc3ccccc3)nc2c1)N1CCCC(CCCO)C1 (configuration not stated) | -14% | 2% | 6% | 18% | ·
O=C(Nc1cccc(O)c1)c1noc2c1CCc1ccccc1-2 | 0.48µM* | 1.2µM* | ? | ? | ?
